# RORgamma inh = qHTS for inhibitors of ROR gamma transcriptional activity; Nuclear receptor ROR-gamma (Mus musculus), P51450; Drosophila S2 Gal4-RORgamma UAS-luciferase reporter, 20 h; Potency, µM (top dose mostly 53.6 µM), inactives show at the top dose activity change, negative = inhibition, usual class: inhibitors; 310,000 compounds, 5.4% hits; AID 2551, 2010; note: nearly all actives have a fitted effect of over 60% in size
#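 Luminescence from a UAS-regulated Photinus luciferase reporter in stably transfected Drosophila Schneider cells is measured; decreased signal marks ROR gamma inhibition. Fusion expression is induced by 700 uM copper sulfate for 20 hr.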
# VP16 counter = VP16 counterscreen qHTS for inhibitors of ROR gamma transcriptional activity | Drosophila S2 Gal4-VP16 UAS-luciferase, luminescence, 20 h | Potency, µM (highest dose often 53.6 µM), for the others: at the top dose activity, negative = inhibition, most hits filed as inhibitors | 310,000 compounds, 3.5% hits;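 note: Gal4-VP16 expression switched on by copper sulfate through the metallothionein promoter; nearly all actives have a fitted effect of over 50% in size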
# ELG1 repair inh = qHTS screen for small molecules that inhibit ELG1-dependent DNA repair in human embryonic kidney (HEK293T) cells expressing luciferase-tagged ELG1 | HEK293T ELG1-luciferase reporter, luminescence, 16 h; DNA damage induced by 5-fluorouridine | Potency, µM (highest dose often 46.1 µM), without a hit: top-dose activity change, negative = inhibition, actives largely listed as inhibitors | 330,000 compounds, 2.3% hits | AID 504467, 2011; note: nearly all actives have a fitted effect of over 55% in size
#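 HEK293T cells expressing luciferase-tagged ELG1 (2,000/well) received 5-Fluorouridine plus compound or DMSO for 16 hr at 37 °C. Luciferase was read by ONE-Glo luminescence after 30 min at room temperature.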
# ALOX12 inh = Primary qHTS assay for inhibitors of human arachidonate 12S-lipoxygenase (ALOX12): Round 2; Polyunsaturated fatty acid lipoxygenase ALOX12 (Homo sapiens), P18054; purified 12hLO, xylenol orange hydroperoxide absorbance; Potency, µM (series often up to 108 µM), inactives show at the top dose activity change, negative = inhibition, actives largely listed as inhibitors; 580,000 compounds, 1.1% hits; AID 1671190, 2021
# Target sequence (P18054 whole entry, looked up): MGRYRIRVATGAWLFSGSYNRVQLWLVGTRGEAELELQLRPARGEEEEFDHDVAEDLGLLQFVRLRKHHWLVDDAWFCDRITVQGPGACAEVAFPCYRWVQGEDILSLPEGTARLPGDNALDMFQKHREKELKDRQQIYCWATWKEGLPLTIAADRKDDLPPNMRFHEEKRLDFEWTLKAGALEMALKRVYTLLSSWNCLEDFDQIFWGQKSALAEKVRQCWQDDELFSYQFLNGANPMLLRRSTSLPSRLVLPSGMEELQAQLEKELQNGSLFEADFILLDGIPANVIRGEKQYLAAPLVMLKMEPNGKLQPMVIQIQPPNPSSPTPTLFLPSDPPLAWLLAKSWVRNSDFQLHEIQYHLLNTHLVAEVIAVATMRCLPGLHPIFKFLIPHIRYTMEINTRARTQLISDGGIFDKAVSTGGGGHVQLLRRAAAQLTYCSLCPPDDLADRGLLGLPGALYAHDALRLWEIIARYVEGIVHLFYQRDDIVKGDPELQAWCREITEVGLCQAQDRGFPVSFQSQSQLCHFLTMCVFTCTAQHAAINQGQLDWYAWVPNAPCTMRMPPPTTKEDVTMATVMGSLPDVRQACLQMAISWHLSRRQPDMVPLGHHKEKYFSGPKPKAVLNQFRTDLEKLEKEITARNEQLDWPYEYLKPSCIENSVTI
#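 Purified human 12hLO (150 nM final) in 25 mM Hepes, 0.01% Triton X-100, pH 7.0 was preincubated 15 min at room temperature with compound. Then 40 uM arachidonic acid was added, 30 min. Hydroperoxide was read by Fe-XO absorbance ratio 573/405 nm.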
# TDP1 cell noCPT = qHTS for Inhibitors of human tyrosyl-DNA phosphodiesterase 1 (TDP1): qHTS in cells in absence of CPT. Potency, µM (doses to about 46.2 µM), for inactives: top-dose activity change, negative = growth inhibition, actives largely listed as inhibitors. AID 686978, 2013. DT40 Tdp1-/- hTDP1 cells, no CPT, ATP luminescence, 48 h. 420,000 compounds, 15% hits; note: nearly all actives have a fitted effect of over 55% in size
#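 A cellular qHTS used chicken DT40 cells lacking endogenous Tdp1 but carrying stably transfected human TDP1. Compounds were applied without camptothecin, and cell growth kinetics were judged by ATP-dependent luminescence after ≥48 hr.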
# DT40 TDP1 CPT = qHTS for Inhibitors of human tyrosyl-DNA phosphodiesterase 1 (TDP1): qHTS in cells in presence of CPT; chicken DT40 Tdp1-/-;hTDP1 cells + 20 nM CPT, ATP luminescence, 48 h; Potency, µM (series often up to 46.2 µM), for inactives: at the top dose activity change, negative = growth inhibition, actives largely listed as inhibitors; 420,000 compounds, 12% hits; AID 686979, 2013; note: nearly all actives have a fitted effect of over 55% in size
#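 Cell growth measured by CellTiter-Glo luminescence after a minimum 48 h, 37 C compound exposure with 20 nM CPT in Tdp1-knockout DT40 cells stably expressing hTDP1, seeded 400/well; qHTS titration format.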
# The depositor's hits bear a star; ? = inconclusive; nt = not tested or not shown; ! = not active in a repeat; [ ] = remark or other dose. A selection: hits, their analogues and other compounds. The true share with any hit is near 15%. Calls come from the whole dose curve; as a rule, active = well fitted curve in the direction sought with a large enough effect; inconclusive = small, poorly fitted or top-dose-only effect, or another doubt; inactive = no such curve, though single readings can be large; an effect the other way counts as inactive or inconclusive. % is set by controls: 0 for no effect and ±100 for the full control effect; potency is the fitted concentration of half-maximal effect.
SMILES,RORgamma inh,VP16 counter,ELG1 repair inh,ALOX12 inh,TDP1 cell noCPT,DT40 TDP1 CPT
O=C(CNC(=O)c1ccccc1Br)N/N=C/c1ccccc1O,3.2µM*,?,?,?,23µM*,?
C=C1CC(COc2cc(=O)oc3ccccc23)(c2ccccc2)OC1=O (stereo not given),nt,nt,nt,2%,1.6µM*,1.2µM*
CN(c1ccc(C(=O)N2CCCCCC2)cc1)S(=O)(=O)c1ccccc1,nt,nt,21%,7%,8.2µM*,13µM*
Cn1nc(C(C)(C)C)cc1NC(=O)C1(C)CCN1C(=O)C1(c2ccccc2)CC1 (stereo not given),nt,nt,nt,2%,?,?
COc1ccc(CN(Cc2ccccc2)C(C)=O)cc1COc1ccc(NC(C)=O)cc1,nt,nt,nt,nt,11µM*,?
CCOC(=O)N1CCC(NC(=O)c2cnn(-c3ccc(F)cc3F)c2C2CCN(C(=O)OC(C)(C)C)CC2)CC1,nt,nt,nt,9%,-20%,5%
Cc1noc(C)c1S(=O)(=O)Nc1ccc2c(c1)C(=O)N([C@H](C)CO)C[C@H](C)[C@H](CN(C)S(=O)(=O)c1ccc(Cl)cc1)OCCCC[C@@H](C)O2,nt,nt,nt,-7%,?,?
OCCOc1ccc(CN(CCN2CCCCC2)CC2CCCN(C3CCCC3)C2)cc1 (stereo not given),nt,nt,nt,5%,nt,nt
O=C(N/N=C\c1ccc(-c2ccc([N+](=O)[O-])cc2)o1)C1COc2ccccc2O1 (stereo not given),0%,-27%,?,-23%,23µM*,?
CCSc1nnc(-c2ccc(Cl)cc2)c2ccccc12,-3%,-6%,3%,?,?,?
COc1ccc(/C=C/C(=O)c2c(OC)cc(O)cc2OC)cc1,13%,?,nt,9%,nt,nt
CCC(C)[C@H](N)c1nnc(SCC(=O)c2ccc(Cl)cc2)o1 (stereo not given in full),-30%,4%,-3%,?,7.1µM*,4µM*
Cc1ccc(Nc2nc3nonc3[nH]c2=O)cc1Cl,?,?,?,?,26µM*,16µM*
COc1ccc2[nH]cc(CCN=C(NC(=O)c3cccc(Cl)c3)Nc3nc(C)cc(C)n3)c2c1,nt,nt,nt,0%,nt,nt
CCOC(=O)[C@@H]1[C@H]2COc3ccc(Br)cc3[C@@H]2N2C(=O)N(c3cccc(F)c3)C(=O)[C@@]12C,18µM*,4%,15%,-14%,18µM*,26µM*
COCCn1c(-n2nc(C)c(C)c2C)nc2c1c(=O)n(CC(=O)C(C)(C)C)c(=O)n2C,nt,nt,nt,-4%,nt,nt
CC(C)C[C@@]12C(=O)N(c3cccc(Cl)c3)C(=O)N1[C@H](c1ccc(Br)cc1)[C@@H]1C(=O)N(C(C)(C)C)C(=O)[C@@H]12,nt,nt,24%,-56%,?,?
COc1ccc(CN(C)CC(O)COC(c2ccc(OC)cc2)c2ccc(OC)cc2)cc1 (stereo not given),-31%,6%,-12%,?,23µM*,?
CC(=O)N[C@@H](CC(C)C)C(=O)N[C@@H](CC(C)C)C(=O)N[C@H](C=O)CCCN=C(N)N,-2%,2%,nt,nt,nt,nt
CCCCNC(=O)CCCn1c(=O)c2ccccc2n(Cc2ccccc2C)c1=O,nt,nt,nt,0%,21µM*,?
CCCCN1C(C(=O)Nc2cc(C)on2)=C(O)c2ccccc2S1(=O)=O,2%,7%,-21%,?,-20%,6%
CCOC(=O)NC(Nc1cccc(F)c1)(C(=O)OCC)C(F)(F)F (stereo not given),nt,nt,nt,9%,nt,nt
CCn1ccc(C(=O)N2CCC3(CCCCO3)CC2)n1,nt,nt,nt,19%,nt,nt
COc1ccc(NC(=O)N2C[C@@H]3C[C@H](C2)c2c(NC(=O)c4cncnc4)ccc(=O)n2C3)cc1,nt,nt,nt,0%,nt,nt
CC(=O)N1CC2(Cc3ccccc31)CN(C(=O)Cc1ccc(F)cc1)C2,nt,nt,nt,8%[176 µM],nt,nt
SMILES,RORgamma inh,VP16 counter,ELG1 repair inh,ALOX12 inh,TDP1 cell noCPT,DT40 TDP1 CPT
COC(=O)CC(NC(=O)CCc1cc(OC)ccc1OC)c1cccs1 (stereo not given),nt,nt,nt,-2%,nt,nt
Cc1nn(C)cc1CN(C)C(=O)Cn1nc(C(F)(F)F)c(Cl)c1C,nt,nt,nt,13%,nt,nt
CCc1ccc(NC(=O)c2cc3ncccn3n2)cc1,nt,nt,nt,-14%,nt,nt
CC(C)n1c(CSCc2ccc(Cl)cc2Cl)n[nH]c1=S,1.4µM*,3.2µM*,?,45µM*,?,-25%
Cc1ccc(-n2nnnc2-c2cnn(-c3cccc(F)c3)c2C(F)(F)F)cc1,?,?,?,0%,-28%,?
COCCN(Cc1ccccc1)C(=O)c1cccc(S(=O)(=O)N2CCN(c3ccc(F)cc3)CC2)c1,nt,nt,?,-4%,18µM*,?
CCc1ccc(NC(=O)C(=O)NCC2CCCN2S(=O)(=O)c2ccccc2)cc1 (stereo not given),nt,nt,?,11%,21µM*,?
COc1cccc(CNC(=O)CSc2ccc(-c3sc(-c4ccccc4)nc3C)nn2)c1,nt,nt,nt,-9%,18µM*,?
CSc1ncc(Cl)c(C(=O)Nc2ccc(NC(C)=O)cc2)n1,-20%,2%,-3%,-1%,-19%,3%
COc1ccc2oc(=O)c(C(=O)Nc3cccc(C)c3)cc2c1,2.2µM*,?,?,2%,-14%,?
Cc1ccc(OCc2nc3c4c(ncn3n2)Oc2cc(O)ccc2C4c2ccccc2)cc1 (stereo not given),nt,nt,nt,42%,nt,nt
CCN(Cc1ccccc1)C(=O)c1[nH]c2ccc(OC)cc2c1C,-16%,-8%,-1%,7%,?,10%
CCCCOC(=O)/C=C/c1ccc(OC(=O)OC)c(OC(=O)OC)c1,-15%,?,?,?,9.2µM*,7.3µM*
CSc1ccc(CN2C(=O)CN(S(C)(=O)=O)CC2(C)C(=O)NCc2ccc(Cl)cc2)cc1 (stereo not given),nt,nt,nt,-19%,nt,nt
Cc1ccc(CSc2c(C)cnc3c2c(=O)n(C)c(=O)n3C)cc1,nt,nt,nt,3%,?,23µM*
Cc1ccc(S(=O)(=O)NC2CC2)cc1C(=O)Nc1cccc2c1CCCC2,nt,nt,nt,-21%,nt,nt
CSCCC(NS(=O)(=O)c1cccs1)C(=O)Nc1ccc(C)c(Cl)c1 (stereo not given),nt,nt,nt,50µM*,-29%,-3%
CC[C@]12c3[nH]c4cc(-c5ccco5)ccc4c3CCN1C(=O)[C@@H](CC(=O)NCCC1=CCCCC1)C[C@@H]2C(=O)N1CCN(C(=O)C2CC2)CC1,nt,nt,21µM*,?,?,?
